According to PubChem BioAssay (EPA / NIEHS):
“And” between values parts separate entries of the source, which are not always exact repeats. Equal values may be shown once. Results filed as inconclusive are left out. Where a structure was tested more than once in an assay, its records may differ in their call. The source made the active and inactive calls. Rule for the calls, unless noted: active = hit-call score of the fitted dose curve at least 0.9, where 1 is the maximum; inactive = score below 0.9.

Tests used:
[1] = ACEA_ER_80hr: ACEA Biosciences xCELLigence Real-Time Cell Analysis on Estrogen Receptor Agonism for Proliferation (AID 2282667; active = hit-call score of the fitted dose curve at least 0.9, where 1 is the maximum); conditions: T47D proliferation, impedance (xCELLigence), 80 h
Summary of the method: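 T-47D cells monitored by electrical impedance (xCELLigence) with compound present throughout; 80 h timepoint, positive-direction fitting versus DMSO. Eight-point 1:4 dilutions from 100 uM final, duplicate plates.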

[2] = APR_HepG2_CellCycleArrest_24hr: Apredica 24-hour HepG2 Assay for Cell Cycle Arrest (AID 2282905); conditions: imaging, actives raise or lower the signal;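 note: cell cycle arrest scored as ratio of 2N to 4N nuclear DNA content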
Summary of the method: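 Readout: Hoechst 33342 nuclear DNA content by high-content fluorescent imaging, six images/well, 20x. Human HepG2 liver cells, 24 hr compound exposure, 0.39–200 uM, final DMSO 0.5% v/v. Gain or loss fitted relative to DMSO baseline.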

[3] = APR_HepG2_NuclearSize_24hr: Apredica 24-hour HepG2 Assay for Nuclear Size (AID 2282907); conditions: high-content imaging, actives raise or lower the signal
Summary of the method: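 Read-out: nuclear diameter from Hoechst 33342 (2 ug/mL) imaging of fixed HepG2 cells, 20x, six fields/well. Compounds ran at 0.39–200 uM for 24 hr, 0.5% DMSO final. Gain or loss was fitted bidirectionally relative to the DMSO baseline.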

[4] = APR_HepG2_CellLoss_24hr: Apredica 24-hour HepG2 Assay for Cell Loss (AID 2282908); conditions: high-content imaging;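 for AC50: fit in both directions so a hit may be cell loss or gain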
Summary of the method: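 Read-out: Hoechst 33342-stained nuclei counted by automated fluorescence imaging after formaldehyde fixation and Triton permeabilization. Ten concentrations, 0.39 to 200 uM, duplicate wells, 0.5% DMSO final. Gain or loss of signal fitted relative to DMSO baseline.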

[5] = APR_HepG2_MicrotubuleCSK_24hr: Apredica 24-hour HepG2 Assay for Microtubule CSK Stabilty (AID 2282909); conditions: HepG2 microtubule cytoskeleton imaging, actives raise or lower the signal
Summary of the method: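 Read-out: alpha-tubulin immunofluorescence intensity by automated high-content imaging of fixed HepG2 cells after 24 h compound treatment. Ten concentrations, 0.39 to 200 uM, in duplicate; DMSO 0.5% v/v. Taxol positive control; DMSO-normalized bidirectional curve fitting.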

[6] = APR_HepG2_MitoticArrest_24hr: Apredica 24-hour HepG2 Assay for Mitotic Arrest (AID 2282910); conditions: high-content imaging, actives raise or lower the signal
Summary of the method: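 Treatment lasted 24 hr in the human HepG2 line at 0.39–200 uM, solvent held at 0.5% DMSO. Fixed cells were stained with Hoechst 33342 and anti-phospho-histone H3, imaged at 20x, and analysed by gain- or loss-of-signal fitting against DMSO.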

[7] = APR_HepG2_MitoMembPot_24hr: Apredica 24-hour HepG2 Assay for Mitochondrial Membrane Potential (AID 2282911); conditions: imaging, actives raise or lower the signal
Summary of the method: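 HepG2 cells exposed 24 h to 0.39–200 uM compounds in duplicate, 0.5% v/v DMSO final. MitoTracker Red CMXRos 250 nM loaded 30 min before formaldehyde fixation; high-content imaging at 20x, bidirectional fit versus DMSO.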

[8] = APR_HepG2_MitoMass_24hr: Apredica 24-hour HepG2 Assay for Mitochondrial Mass (AID 2282912); conditions: high-content imaging, actives raise or lower the signal
Summary of the method: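 HepG2, 24 hr dosing, 10 concentrations 0.39–200 uM in duplicate, DMSO 0.5% final. MitoTracker Red CMXRos 250 nM, 30 min pre-fix; 3.7% formaldehyde fix. Imaging-based fluorescence intensity; gain/loss fit vs DMSO baseline.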

[9] = APR_HepG2_p53Act_24hr: Apredica 24-hour HepG2 Assay for p53 Activation (AID 2282913); conditions: high-content imaging, actives raise or lower the signal;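 note: p53 protein immunofluorescence averaged per cell in HepG2 with Hoechst nuclei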
Summary of the method: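 HepG2 cells exposed 24 h to compounds at 0.39–200 uM in duplicate, 0.5% v/v DMSO final; fixed, permeabilized, stained with anti-p53 antibody and Hoechst 33342; fluorescence imaging; bidirectional curve fit versus DMSO.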

[10] = APR_HepG2_CellCycleArrest_72hr: Apredica 72-hour HepG2 Assay for Cell Cycle Arrest (AID 2282914); conditions: high-content imaging, actives raise or lower the signal
Summary of the method: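 HepG2 cells exposed 72 h in duplicate to 0.39–200 uM compound, 0.5% DMSO final. Formaldehyde-fixed, Hoechst 33342-stained nuclei imaged at 20x, six fields per well; DNA content per valid cell quantified by cell-cycle image analysis, bidirectional fit versus DMSO.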

[11] = APR_HepG2_CellLoss_72hr: Apredica 72-hour HepG2 Assay for Cell Loss (AID 2282915); conditions: high-content imaging
Summary of the method: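 HepG2 cells were exposed for 72 hr to compounds at 0.39–200 uM (ten concentrations, duplicate) in 0.5% v/v final DMSO. Nuclei were stained with Hoechst 33342 after 3.7% formaldehyde fixation, imaged at 20x, and counted; fits bidirectional versus DMSO.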

[12] = APR_HepG2_P-H2AX_72hr: Apredica 72-hour HepG2 Assay for H2AX Phosphorylation (AID 2282916); conditions: imaging, actives raise or lower the signal;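 note: phospho-histone H2A.x immunostain intensity per cell marking DNA damage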
Summary of the method: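 Readout: phospho-H2A.x immunofluorescence (FITC secondary) plus Hoechst nuclear stain, high-content imaging at 20x, six fields/well. HepG2, 72 hr compound exposure, 0.39–200 uM, final DMSO 0.5% v/v. Gain or loss fitted relative to DMSO baseline.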

[13] = APR_HepG2_MitoMembPot_72hr: Apredica 72-hour HepG2 Assay for Mitochondrial Membrane Potential (AID 2282917); conditions: imaging, actives raise or lower the signal
Summary of the method: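 HepG2 cells exposed 72 h to compounds at 0.39–200 uM (0.5% v/v DMSO, duplicates); MitoTracker Red CMXRos 250 nM loaded 30 min before 3.7% formaldehyde fixation, imaged by HCS fluorescence. Bidirectional fit versus DMSO.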

[14] = APR_HepG2_MitoticArrest_72hr: Apredica 72-hour HepG2 Assay for Mitotic Arrest (AID 2282918); conditions: high-content imaging, actives raise or lower the signal
Summary of the method: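 HepG2 cells treated 72 h at 0.39–200 uM, 0.5% DMSO final; formaldehyde-fixed, stained with Hoechst 33342 and phospho-histone H3 antibody, imaged by high-content fluorescence; bidirectional fit versus DMSO.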

[15] = APR_HepG2_MicrotubuleCSK_72hr: Apredica 72-hour HepG2 Assay for Microtubule CSK Stabilty (AID 2282919); conditions: HepG2 microtubule cytoskeleton, high-content imaging, actives raise or lower the signal
Summary of the method: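 Ten-point dosing (0.39–200 uM, 0.5% DMSO) of HepG2 for 72 hr, with taxol as the cytoskeletal positive control. The cells were formaldehyde-fixed and then stained with alpha-tubulin/Cy5 and Hoechst. Imaging at 20x used a −2 um Z offset for tubulin.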

[16] = APR_HepG2_P-H2AX_24hr: Apredica 24-hour HepG2 Assay for H2AX Phosphorylation (AID 2282920); conditions: high-content imaging, actives raise or lower the signal
Summary of the method: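 HepG2 cells dosed 24 h at 0.39–200 uM (10 points, duplicate, 0.5% DMSO final). Formaldehyde-fixed and permeabilized, then immunostained for phospho-H2A.x with Hoechst. Fluorescence quantified by high-content imaging, fitted bidirectionally versus DMSO.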

[17] = APR_HepG2_StressKinase_72hr: Apredica 72-hour HepG2 Assay for Stress Kinase (AID 2282921); conditions: HepG2 stress kinase (phospho-c-Jun) imaging, actives raise or lower the signal
Summary of the method: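 Phospho-c-Jun immunofluorescence measured by high-content imaging at 20x, six fields per well; bidirectional curve fitting against DMSO as baseline. Dosing: 0.39–200 uM, 72 h, 0.5% DMSO final.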

[18] = APR_HepG2_StressKinase_24hr: Apredica 24-hour HepG2 Assay for Stress Kinase (AID 2282922); conditions: HepG2 stress kinase (phospho-c-Jun) imaging, actives raise or lower the signal
Summary of the method: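 After 24 hr compound treatment (up to 200 uM, final DMSO 0.5% v/v), HepG2 cells are fixed and multiplex-labeled; phospho-c-Jun intensity is captured by high-content fluorescence imaging and analyzed relative to DMSO.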

[19] = APR_HepG2_p53Act_72hr: Apredica 72-hour HepG2 Assay for p53 Activation (AID 2282923); conditions: high-content imaging, actives raise or lower the signal;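 note: average cellular p53 protein immunofluorescence intensity in HepG2 cells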
Summary of the method: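 Readout: p53 immunofluorescence quantified by automated high-content imaging at 20x, six fields per well, nuclei located via Hoechst. Dosing ran 72 hr over ten concentrations from 0.39 to 200 uM; bidirectional curve fitting against DMSO baseline.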

[20] = APR_HepG2_MitoMass_72hr: Apredica 72-hour HepG2 Assay for Mitochondrial Mass (AID 2282924); conditions: high-content imaging, actives raise or lower the signal;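 note: MitoTracker Red CMXRos stain intensity per cell imaged as mitochondrial mass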
Summary of the method: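 Steps: treat HepG2 72 hr (0.39–200 uM, duplicate wells); load MitoTracker Red CMXRos, 250 nM, 30 min; fix with 3.7% formaldehyde, permeabilise with 0.5% Triton X-100; capture images, nuclei via Hoechst 33342; fit bidirectionally against DMSO.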

Measured: AC50

NC(=O)N(O)[C@@H]1C=C[C@H](Oc2cccc(Oc3ccc(F)cc3)c2)C1
active: [4] 107 µM | [5] 93 µM | [7] 32.9 µM | [9] 105 µM | [11] 94.7 µM | [14] 85.4 µM | [16] 103 µM
inactive: all other assays above

CC(C)(C)c1ccc(O)c(C(C)(C)C)c1
active: [4] 38.5 µM | [7] 8.96 µM | [11] 66 µM | [12] 36.5 µM | [16] 42.8 µM | [17] 56.6 µM | [18] 48.3 µM | [19] 20.3 µM
inactive: all other assays above

CCC(=C(c1ccc(O)cc1)c1ccc(OCCN(C)C)cc1)c1ccccc1
inactive: [1] | [2] | [3] | [4] | [5] | [6] | [7] | [8] | [10] | [11] | [12] | [13] | [14] | [15] | [16] | [17] | [18] | [20]
active: [1] 2.29 nM

CCN(CC)CCNc1ccc(CNC=O)c2sc3ccc(OC)cc3c(=O)c12
active: [2] 5.68 µM | [4] 60.2 µM | [6] 7.05 µM | [8] 32.6 µM | [9] 2.62 µM | [10] 6.28 µM | [11] 7.4 µM | [14] 5 µM | [16] 5.94 µM
inactive: all other assays above

c1ccc2cc3c(ccc4ccccc43)cc2c1
inactive: [1] | [3] | [5] | [12] | [15] | [17] | [18] | [19] | [20]
active: [1] 11.7 µM and 2.92 µM | [2] 67.6 µM | [4] 48.1 µM | [6] 65.7 µM | [7] 63 µM | [8] 55.8 µM | [9] 103 µM | [10] 17.4 µM | [11] 9.42 µM | [13] 73.6 µM | [14] 27.6 µM | [16] 51 µM

CCCCCCCCOC(=O)CCCCCCCCC(=O)OCCCCCCCC
inactive: all assays above
